This passage reports activity, negative = inhibition, Potency and Z-AUC results from PubChem BioAssay (NCATS).

Assay [1] can be described thus: qHTS profiling for inhibitors of Plasmodium falciparum proliferation (AID 504749). Also: potency is read from the fitted curve at half-maximal effect.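 As to activity, negative = inhibition: 0% = DMSO vehicle and full inhibition = artemisinin control.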 As to all read-outs here: nearly all actives have a fitted effect of over 60% in size. The conditions noted are these: P. falciparum in erythrocytes, SYBR Green DNA, 72 h; for activity, negative = inhibition: at 28.7 µM (top of the series). Put shortly: (§1)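 Three-day growth assay of blood-stage parasites in erythrocytes (0.3% parasitemia, 2.5% hematocrit) at 37 C, 5% CO2, quantified by SYBR Green DNA staining after overnight detergent lysis.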

In another assay the test system is 3D7. The assay is described as above. Particulars: P. falciparum in erythrocytes, SYBR Green DNA, 72 h; series mostly up to 28.7 µM. The procedure, abridged:
as §1

In a further assay the test system is 7G8. Described as above. The conditions noted are these: P. falciparum in erythrocytes, SYBR Green DNA, 72 h; series mostly up to 28.7 µM. The procedure, abridged:
as §1

In the next assay the test system is AA1029. The assay is described as above. The conditions noted are these: P. falciparum in erythrocytes, SYBR Green DNA, 72 h; series mostly up to 28.7 µM. Put shortly: as §1
For another assay, the system named is AS120. The description is as above. Particulars: P. falciparum in erythrocytes, SYBR Green DNA, 72 h; series mostly up to 28.7 µM. The procedure, abridged:
as §1

For a further assay, the system named is ATS189. Described as above. Particulars: P. falciparum in erythrocytes, SYBR Green DNA, 72 h; series mostly up to 28.7 µM. The procedure, abridged: as §1
Another assay concerns ATS95. Described as above. Particulars: P. falciparum in erythrocytes, SYBR Green DNA, 72 h; series mostly up to 28.7 µM. Put shortly:
as §1

A further assay concerns C2A. Described as above. Particulars: P. falciparum in erythrocytes, SYBR Green DNA, 72 h; series mostly up to 28.7 µM. The procedure, abridged:
as §1

For another assay, the system named is CP185. Described as above. Particulars: P. falciparum in erythrocytes, SYBR Green DNA, 72 h; series mostly up to 28.7 µM. Put shortly: as §1
In another assay the test system is CP191. The description is as above. The conditions noted are these: P. falciparum in erythrocytes, SYBR Green DNA, 72 h; series mostly up to 28.7 µM. The procedure, abridged: as §1
Assay [2] is described as follows: qHTS drug screen for cell cycle checkpoint inhibitors in PARPi-resistant BRCA-mutant ovarian cancer cell lines. (AID 1963452; calls by dose curve). Particulars: PEO1/OlaR viability, CellTiter-Glo luminescence, 96 h, stronger effect = lower value. Put shortly:
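PEO1, PEO4 and PEO1/OlaR ovarian cancer cells, 600 per well, exposed 96 h at 37C to a dilution series. Viability read by CellTiter-Glo luminescence, normalized to DMSO and empty wells; activity summarized as Z-AUC.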

Structures are written as SMILES. Where “and” joins values, the source holds several entries; their conditions need not be identical. Equal values may be shown once. Results filed as inconclusive are left out. Calls of active or inactive are those of the source. Unless noted, calls follow the shape of the dose curve; as a rule, active = well fitted inhibition curve with a large enough effect; inconclusive = small, poorly fitted or top-dose-only effect; inactive = flat fitted curve, though single readings scatter.

Consider `CC(C)NCC(O)c1ccc(N)c(C#N)c1` (stereo not given), for which the values for the activity, negative = inhibition in assay [1] (parasite line A) and in assay [1] (parasite line B) were 10.9% (inactive) and -9.32% (inactive), respectively. In addition, the Potency result with 3D7, in the assay with 7G8, in the assay on AA1029, in the assay with AS120, in the assay on ATS189 and in the assay on ATS95 was “inactive” in each case. Further, the Potency entry in the assay with C2A, in the assay with CP185 and in the assay on CP191 was “inactive” in each case.
Consider `COc1ccc(C(=O)N2CCCC2=O)cc1`, for which the Z-AUC in [2] was -0.603 (inactive); in [2] (measured here: PEO1 parental Z-AUC), 0.111; in [2] (measured here: PEO4 Z-AUC), -0.65. In addition, the activity, negative = inhibition in assay [1] (parasite line A) was 4.48% (inactive); in [1] (parasite line B), 11% (inactive). The Potency result with 3D7, in the assay on 7G8, in the assay on AA1029, with AS120, in the assay on ATS189 and with ATS95 was “inactive” in each case. Besides, the Potency entry in the assay with C2A, in the assay with CP185 and with CP191 was “inactive” in each case.
Regarding `CCN(CC)C(C)C(=O)c1ccccc1` (stereo not given), the results for the activity, negative = inhibition in assay [1] (parasite line A) and in assay [1] (parasite line B) were -2.34% (inactive) and 12.3% (inactive), respectively. Besides, the Potency entry in the assay on 3D7, in the assay on 7G8, in the assay with AA1029, in the assay on AS120, in the assay with ATS189 and in the assay with ATS95 was “inactive” in each case. The Potency result in the assay on C2A, in the assay with CP185 and in the assay with CP191 was “inactive” in each case.
For the compound `Cc1ccc(N=CN(C)C=Nc2ccc(C)cc2C)c(C)c1`, the results for the activity, negative = inhibition in assay [1] (parasite line A) and in [1] (parasite line B) were 5.73% (inactive) and 9.78% (inactive), respectively. Also, the Potency entry in the assay on 3D7, in the assay with 7G8, in the assay on AA1029, with AS120, with ATS189 and in the assay on ATS95 was “inactive” throughout. Moreover, the Potency entry in the assay with C2A, with CP185 and with CP191 was “inactive” throughout.
With `C[N+](C)(C)CCOC(=O)C(O)(c1ccccc1)c1ccccc1`, the activity, negative = inhibition in assay [1] (parasite line A) is 12.8% (inactive); in assay [1] (parasite line B) it was 7.74% (inactive). Moreover, the Potency entry with 3D7, with 7G8, with AA1029, in the assay on AS120, with ATS189 and in the assay with ATS95 was “inactive” in each case. The Potency entry with C2A, in the assay with CP185 and with CP191 was “inactive” each time.
Turning to `c1ccc2nc(N3CCNCC3)ccc2c1`, the activity, negative = inhibition in assay [1] (parasite line A) was 16.1% (inactive); in assay [1] (parasite line B), 9.33% (inactive). Also, the Potency entry with 3D7, in the assay on 7G8, in the assay with AA1029, with AS120, in the assay with ATS189 and with ATS95 was “inactive” throughout. The Potency entry in the assay on C2A, with CP185 and in the assay with CP191 was “inactive” each time.
Take `CC[n+]1c(-c2ccccc2)c2cc(N)ccc2c2ccc(N)cc21`: the Potency in assay [1] (parasite line A) was 158 nM (active) and 447 nM (active); in assay [1] (parasite line B) it was 112 nM (active) and 316 nM (active); in the assay with 3D7, 158 nM (active) and 251 nM (active); in the assay with 7G8, 39.8 nM (active) and 70.8 nM (active); in the assay on AA1029 it was 112 nM (active) and 355 nM (active); in the assay with AS120, 100 nM (active) and 282 nM (active). In addition, the Potency in the assay on ATS189 is 141 nM (active) and 708 nM (active); with ATS95 it was 126 nM (active) and 355 nM (active); in the assay on C2A, 251 nM (active) and 355 nM (active); in the assay on CP185, 158 nM (active) and 316 nM (active); in the assay with CP191, 282 nM (active) and 447 nM (active).
